The target in this assay is HLA-C*04:01. The assay is described as follows: thermal melting temperature (Tm) of peptide-HLA complex; higher = more thermostable pHLA complex. As for the experimental part:
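Endogenous HLA-C*04:01 ligands were detected in the thermostability assays of both the C1R-A*02:01 and C1R-B*07:02 lines. Lysates were heated 10 min at 37-73 °C and pHLA immunoprecipitated with W6/32. Peptides were quantified by DIA-MS and Tm was taken from a logistic sigmoid fit.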

B1: unnamed (peptide)
chain: AFDLTEQRY
On to B1, for which the thermal melting temperature stood at 55.9 °C (C1R-A*02:01) and 56.4 °C (C1R-B*07:02).

B2: unnamed (peptide)
chain: SFEEKPVYI
With B2, the thermal melting temperature is, setting by setting: (C1R-A*02:01) 56.8 °C; (C1R-B*07:02) 55.5 °C.

B3: unnamed (peptide)
chain: FLPEAPAEL
As to B3, the thermal melting temperature (C1R-A*02:01) was 54.1 °C and the thermal melting temperature (C1R-B*07:02) was 55.9 °C.

B4: unnamed (peptide)
chain: SFDEIHQLF
Sequence B4 had a thermal melting temperature (C1R-A*02:01) of 47.8 °C and a thermal melting temperature (C1R-B*07:02) of 52 °C.

B5: unnamed (peptide)
chain: HFDLSVIEL
As for B5, the thermal melting temperature turned out to be 57.1 °C (C1R-A*02:01) and 60.5 °C (C1R-B*07:02).

B6: unnamed (peptide)
chain: AFDASRTSF
In the case of B6, the thermal melting temperature was determined as 52.4 °C (C1R-A*02:01) and 52.8 °C (C1R-B*07:02).

B7: unnamed (peptide)
chain: SYDLANRDF
With B7, the thermal melting temperature is, setting by setting: (C1R-A*02:01) 58.3 °C; (C1R-B*07:02) 57.8 °C.

B8: unnamed (peptide)
chain: SFDAHLTEL
Sequence B8 yielded a thermal melting temperature (C1R-A*02:01) of 53 °C and a thermal melting temperature (C1R-B*07:02) of 52.9 °C.

B9: unnamed (peptide)
chain: TFDVSPKAV
Turning to B9, the thermal melting temperature is, setting by setting: (C1R-A*02:01) 41.9 °C; (C1R-B*07:02) 48.1 °C.

B10: unnamed (peptide)
chain: LYDEAIRHF
As to B10, the thermal melting temperature (C1R-A*02:01) is 56.5 °C and the thermal melting temperature (C1R-B*07:02) was determined as 60 °C.

B11: unnamed (peptide)
chain: LFDDKAVEI
In the case of B11, the thermal melting temperature reads like this: (C1R-A*02:01) 57.2 °C; (C1R-B*07:02) 57.2 °C.

B12: unnamed (peptide)
chain: DFDMTLSRF
Take B12: the thermal melting temperature was 52.8 °C (C1R-A*02:01) and 54.5 °C (C1R-B*07:02).

B13: unnamed (peptide)
chain: TYDYAKTIL
As for B13, the thermal melting temperature stood at 49 °C (C1R-A*02:01) and 46.9 °C (C1R-B*07:02).

B14: unnamed (peptide)
chain: FWDGKIVLV
On to B14, for which the thermal melting temperature (C1R-A*02:01) is 62.5 °C and the thermal melting temperature (C1R-B*07:02) came out at 60.7 °C.

B15: unnamed (peptide)
chain: FFDPSLLHL
Turning to B15, the thermal melting temperature amounted to 55.4 °C (C1R-A*02:01) and 55.8 °C (C1R-B*07:02).

B16: unnamed (peptide)
chain: FFDTNTSVL
Regarding B16, the thermal melting temperature is, setting by setting: (C1R-A*02:01) 55.5 °C; (C1R-B*07:02) 59.4 °C.

B17: unnamed (peptide)
chain: SFDETVTHF
Regarding B17, the thermal melting temperature came to 58.6 °C (C1R-A*02:01) and 59.8 °C (C1R-B*07:02).

B18: unnamed (peptide)
chain: VFDPIGHF
B18: the thermal melting temperature by setting is: (C1R-A*02:01) 59.3 °C; (C1R-B*07:02) 58.8 °C.

B19: unnamed (peptide)
chain: RFEDSPSYV
B19 returned a thermal melting temperature (C1R-A*02:01) of 54.4 °C and a thermal melting temperature (C1R-B*07:02) of 52.3 °C.

B20: unnamed (peptide)
chain: GGSFDVADRMF
In the case of B20, the thermal melting temperature reads like this: (C1R-A*02:01) 53.1 °C; (C1R-B*07:02) 53.2 °C.

B21: unnamed (peptide)
chain: VFDEAIRAVL
B21 registered a thermal melting temperature (C1R-A*02:01) of 60.2 °C and a thermal melting temperature (C1R-B*07:02) of 58.8 °C.

B22: unnamed (peptide)
chain: IYDEAISSF
On to B22, for which the thermal melting temperature runs as follows: (C1R-A*02:01) 58.9 °C; (C1R-B*07:02) 62.7 °C.

B23: unnamed (peptide)
chain: YFPELIANF
B23 showed a thermal melting temperature (C1R-A*02:01) of 45.6 °C and a thermal melting temperature (C1R-B*07:02) of 45.3 °C.

B24: unnamed (peptide)
chain: FFDSQGQVLL
Regarding B24, the thermal melting temperature is, setting by setting: (C1R-A*02:01) 51 °C; (C1R-B*07:02) 53.6 °C.
